In PubChem BioAssay (Tox21):
Values joined by “and” are separate entries in the source; they are usually repeats but may differ in a detail not shown here. Identical values can stand only once. Inconclusive results are not listed. A call without a number means that no potency is given here. Some structures have more than one record in an assay (separate samples or runs), and their calls can disagree. Active and inactive are the calls of the source. Unless noted, the call rests on the fitted dose curve.

Columns and labels:
[1] = molecular target: Gonadotropin-releasing hormone receptor (Homo sapiens) (UniProt P30968); assay: Human gonadotropin-releasing hormone receptor (GnRHR) small molecule agonists, calcium flux assay in GnRHR-HEK293 cells (AID 1920063); further: nearly all actives have a fitted effect of over 35% in size
Method in brief: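 We seeded human GnRHR-expressing HEK293 cells for 18 hours, loaded them with calcium dye for an hour at 37 C, added test compounds, and recorded fluorescence intensity kinetically for three minutes.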

[2] = molecular target: KiSS-1 receptor (Homo sapiens) (UniProt Q969F8); assay: Human kisspeptin (KISS1R) small molecule agonists, calcium flux assay in KISS1R-HEK293 cells (AID 1920064; active means well fitted activation curve with a large enough effect in the repeat runs)
Method in brief: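 Kinetic calcium assay, 1 s sampling over 3 min at Ex/Em 480/540, in HEK293 cells engineered with human KISS1R; compounds delivered in DMSO after 1 h dye loading.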

[3] = G protein-coupled receptor (GPCR) small molecule agonists, calcium flux assay: HEK293 wild type cell line counter screen (AID 1920065)
Method in brief: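 Calcium-sensitive dye, loaded 1 h at 37 C into cells cultured 18 h, reports compound-evoked calcium release as fluorescence (Ex/Em 480/540), measured over 3 min. Agonist mode; 15-point titrations, triplicate.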

[4] = p53 small molecule agonists, cell-based qHTS assay with human liver microsomes (AID 1963577);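 further: p53 response element beta-lactamase reporter cells with liver microsomes plus NADPH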
Method in brief: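 16 h, 37 C exposure of p53RE-bla cells to compounds with human liver microsomes and NADPH (0.5 mg/mL final each); detection via LiveBLAzer mixture, 2 h dark at room temperature.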

[5] = p53 small molecule agonists, cell-based qHTS assay with rat liver microsomes (AID 1963578)
Method in brief: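 With rat liver microsomes and NADPH present (0.5 mg/mL final each), p53RE-bla cells are treated with compound for 16 h at 37 C. LiveBLAzer detection mixture is then applied for 2 h at room temperature in the dark.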

[6] = p53 small molecule agonists, cell-based qHTS assay with human liver microsomes: qHTS cell viability counter screen (AID 1963579); further: nearly all actives have a fitted effect of over 45% in size; further: potency means the concentration at half of the fitted maximal effect
Method in brief: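 In this multiplexed counter screen, the reporter plates were subsequently treated with CellTiter-Glo so that cell viability, reflected by luminescence, could be recorded for p53RE-bla cells dosed 16 h with compounds under microsomal activation (HLM and NADPH).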

[7] = p53 small molecule agonists, cell-based qHTS assay with rat liver microsomes: qHTS cell viability counter screen (AID 1963580); further: nearly all actives have a fitted effect of over 45% in size
Method in brief: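 In HCT-116 cells carrying a p53 response element-bla reporter, compounds were metabolically activated in situ by rat liver microsomes with NADPH over 16 h. Cell ATP content then served as the cytotoxicity measure.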

[8] = p53 small molecule agonists, cell-based qHTS assay: qHTS cell viability counter screen (AID 1963581); further: nearly all actives have a fitted effect of over 45% in size
Method in brief: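 Following 5 h attachment, HCT-116 p53RE-bla cells took up compound for 16 h at 37 C; the reporter was read with B/G FRET substrate (2 h RT), and viability then via CellTiter-Glo ATP luminescence.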

[9] = molecular target: 5-hydroxytryptamine receptor 2A (Homo sapiens) (UniProt P28223); assay: 5-hydroxytryptamine receptor 2A (HTR2A) small molecule antagonists, cell-based qHTS assay (AID 1963586); further: nearly all actives have a fitted effect of over 45% in size
Method in brief: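 Antagonist-mode intracellular calcium assay: DOI (4 nM) added after 5 min compound pre-incubation at room temperature to dye-loaded HTR2A-CHO cells. Fluorescence followed for 3 min, sampled every second.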

[10] = molecular target: 5-hydroxytryptamine receptor 2A (Homo sapiens) (UniProt P28223); assay: 5-hydroxytryptamine receptor 2A (HTR2A) small molecule agonists, cell-based qHTS assay (AID 1963587); further: nearly all actives have a fitted effect of over 30% in size
Method in brief: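 HTR2A-CHO cells, plated 18 h at 37 C/5% CO2, dye-loaded 1 h at 37 C; compounds in DMSO added by pin tool (agonist mode). Intracellular calcium flux read as kinetic fluorescence on FDSS over 2 min at 1 s intervals.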

[11] = molecular target: Muscarinic acetylcholine receptor M1 (Homo sapiens) (UniProt P11229); assay: Cholinergic receptor muscarinic 1 (CHRM1) small molecule antagonists, cell-based qHTS assay (AID 1963588); further: nearly all actives have a fitted effect of over 40% in size
Method in brief: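 CHRM1-CHO calcium-flux assay, antagonist mode. Cells were seeded 18 h, dye-loaded 1 h at 37 C and given compound for 5 min at RT, then acetylcholine was added at 50nM. FDSS fluorescence was read 3 min; 15 concentrations, three runs.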

[12] = molecular target: Muscarinic acetylcholine receptor M1 (Homo sapiens) (UniProt P11229); assay: Cholinergic receptor muscarinic 1 (CHRM1) small molecule agonists, cell-based qHTS assay (AID 1963589); further: nearly all actives have a fitted effect of over 35% in size
Method in brief: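 Measures agonist-induced intracellular calcium rise. Stable human CHRM1 CHO line, 1 h dye load at 37 C, compounds from DMSO, kinetic fluorescence read.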

[13] = cAMP Responsive Elements (CRE) small molecule antagonists, cell-based qHTS assay (AID 1963591; active means well fitted inhibition curve with a large enough effect in the signal ratio in the repeat runs, not every such curve was filed as active; the % refers to the signal ratio)
Method in brief: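 HEK293T cells carrying a CRE-driven beta-lactamase reporter receive compound and NKH477 (0.25 uM final) for 3 h. Fluorescence from LiveBLAzer B/G FRET substrate is read after 2 h at room temperature.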

[14] = molecular target: Beta-2 adrenergic receptor (Homo sapiens) (UniProt P07550); assay: Adrenergic beta2 receptor (ADRB2) small molecule antagonists, cell-based qHTS assay (AID 1963592); further: series mostly up to about 92 µM; nearly all actives have a fitted effect of over 50% in size
Method in brief: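 Cells (CHO, stable ADRB2 overexpression) incubated 18-20hr at 37C; compounds added from DMSO; agonist mix (1nM isoproterenol, 100uM IBMX, 25uM Ro-20-1724) added; 0.5hr RT; d2-cAMP and anti-cAMP-cryptate added; 1hr RT; 665/615 nm read.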

[15] = molecular target: D(2) dopamine receptor (Homo sapiens) (UniProt P14416); assay: Dopamine D2 receptor (DRD2) small molecule agonists, cell-based qHTS assay (AID 1963594); further: nearly all actives have a fitted effect of over 35% in size
Method in brief: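 HEK293 cells stably expressing DRD2 were cultured 24 h at 37 C, then given Ro20-1724 (0.1 mM final) and compounds for 10 min at room temperature. NKH477 (200nM) was then added for 30 min. cAMP was read by HTRF.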

[16] = molecular target: D(2) dopamine receptor (Homo sapiens) (UniProt P14416); assay: Dopamine D2 receptor (DRD2) small molecule antagonists, cell-based qHTS assay (AID 1963595; active means well fitted inhibition curve with a large enough effect in the signal ratio in the repeat runs, with a control signal flat; the % refers to the signal ratio)
Method in brief: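 Stable D2 receptor HEK293 line, 24 h after seeding. Compound preincubated 10 min, then quinpirole (12 nM) with forskolin analogue NKH477 (200 nM), 30 min, room temperature. Detection by time-resolved FRET of cAMP.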

[17] = Nuclear factor erythroid 2-related factor 2/antioxidant responsive element (Nrf2/ARE) small molecule agonists: luciferase reporter gene qHTS assay in human keratinocytes (AID 1919969); further: nearly all actives have a fitted effect of over 35% in size; further: potency means the concentration at half of the fitted maximal effect
[18] = p53 small molecule agonists, cell-based qHTS assay (AID 1963582; active means well fitted activation curve with a large enough effect in the signal ratio in the repeat runs, not every such curve was filed as active; the % refers to the signal ratio)
Method in brief: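 In this cell-based concentration-response screen, a p53 response element drives beta-lactamase; cells received DMSO-borne compounds after 5 h culture and were incubated a further 16 h before FRET substrate development.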

[19] = cAMP Responsive Elements (CRE) small molecule agonists, cell-based qHTS assay (AID 1963590)
Method in brief: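 A CRE-responsive beta-lactamase reporter in HEK 293T cells was used. Treatment ran 3 h at 37 C; detection used LiveBLAzer B/G FRET substrate for 2 h at room temperature.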

[20] = molecular target: Beta-2 adrenergic receptor (Homo sapiens) (UniProt P07550); assay: Adrenergic beta2 receptor (ADRB2) small molecule agonists, cell-based qHTS assay (AID 1963593);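 further: CHO cells stably overexpressing human ADRB2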
Method in brief: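 CHO cells stably over-expressing ADRB2 were plated overnight at 37C, then dosed with compounds plus a stimulation mix containing 100uM IBMX and 25uM Ro-20-1724 for 0.5hr at room temperature. cAMP was measured by HTRF competition, 1hr.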

Gonadotropin-releasing hormone receptor (Homo sapiens), sequence (P30968 whole entry, looked up): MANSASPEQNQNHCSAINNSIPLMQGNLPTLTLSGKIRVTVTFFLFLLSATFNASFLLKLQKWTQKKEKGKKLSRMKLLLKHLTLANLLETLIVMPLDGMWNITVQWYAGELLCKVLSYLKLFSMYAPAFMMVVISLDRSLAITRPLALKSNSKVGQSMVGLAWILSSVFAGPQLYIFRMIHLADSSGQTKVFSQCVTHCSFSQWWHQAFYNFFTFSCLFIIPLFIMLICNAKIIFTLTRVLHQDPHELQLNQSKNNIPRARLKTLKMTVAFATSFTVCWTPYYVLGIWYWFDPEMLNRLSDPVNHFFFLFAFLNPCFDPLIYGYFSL
KiSS-1 receptor (Homo sapiens), sequence (Q969F8 whole entry, looked up): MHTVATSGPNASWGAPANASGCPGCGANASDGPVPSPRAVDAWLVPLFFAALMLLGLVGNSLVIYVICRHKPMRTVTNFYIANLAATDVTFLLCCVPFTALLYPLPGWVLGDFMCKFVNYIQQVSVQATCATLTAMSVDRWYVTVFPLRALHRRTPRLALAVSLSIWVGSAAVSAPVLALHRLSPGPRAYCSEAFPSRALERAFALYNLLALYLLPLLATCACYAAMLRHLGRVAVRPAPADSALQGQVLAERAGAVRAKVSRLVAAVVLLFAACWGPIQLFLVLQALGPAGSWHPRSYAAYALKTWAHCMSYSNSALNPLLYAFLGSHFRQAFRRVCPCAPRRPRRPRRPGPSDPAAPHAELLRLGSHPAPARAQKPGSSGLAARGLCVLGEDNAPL
D(2) dopamine receptor (Homo sapiens), sequence (P14416 whole entry, looked up): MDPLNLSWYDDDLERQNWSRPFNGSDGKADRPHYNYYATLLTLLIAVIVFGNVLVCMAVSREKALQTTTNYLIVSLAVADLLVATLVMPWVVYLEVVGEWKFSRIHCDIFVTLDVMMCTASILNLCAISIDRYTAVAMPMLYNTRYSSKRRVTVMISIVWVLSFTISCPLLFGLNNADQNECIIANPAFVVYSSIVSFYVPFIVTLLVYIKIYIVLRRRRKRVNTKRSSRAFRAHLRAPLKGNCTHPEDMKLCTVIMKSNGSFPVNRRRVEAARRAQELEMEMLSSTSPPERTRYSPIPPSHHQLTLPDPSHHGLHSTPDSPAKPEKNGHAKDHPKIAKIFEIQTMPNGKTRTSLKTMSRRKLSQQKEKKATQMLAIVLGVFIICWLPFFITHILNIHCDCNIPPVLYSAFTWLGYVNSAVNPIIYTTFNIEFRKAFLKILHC
Muscarinic acetylcholine receptor M1 (Homo sapiens), sequence (P11229 whole entry, looked up): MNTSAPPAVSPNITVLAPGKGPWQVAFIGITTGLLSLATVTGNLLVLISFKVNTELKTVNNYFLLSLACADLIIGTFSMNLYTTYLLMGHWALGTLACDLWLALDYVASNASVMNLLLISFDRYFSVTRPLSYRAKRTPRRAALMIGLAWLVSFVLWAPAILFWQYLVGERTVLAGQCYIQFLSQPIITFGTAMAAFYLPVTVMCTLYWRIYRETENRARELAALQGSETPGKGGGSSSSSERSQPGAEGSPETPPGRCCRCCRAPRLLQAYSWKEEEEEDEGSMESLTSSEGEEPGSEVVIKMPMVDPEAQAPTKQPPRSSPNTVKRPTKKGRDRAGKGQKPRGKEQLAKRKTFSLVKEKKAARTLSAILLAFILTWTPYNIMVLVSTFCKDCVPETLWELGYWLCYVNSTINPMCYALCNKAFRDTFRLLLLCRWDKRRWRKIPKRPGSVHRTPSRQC
5-hydroxytryptamine receptor 2A (Homo sapiens), sequence (P28223 whole entry, looked up): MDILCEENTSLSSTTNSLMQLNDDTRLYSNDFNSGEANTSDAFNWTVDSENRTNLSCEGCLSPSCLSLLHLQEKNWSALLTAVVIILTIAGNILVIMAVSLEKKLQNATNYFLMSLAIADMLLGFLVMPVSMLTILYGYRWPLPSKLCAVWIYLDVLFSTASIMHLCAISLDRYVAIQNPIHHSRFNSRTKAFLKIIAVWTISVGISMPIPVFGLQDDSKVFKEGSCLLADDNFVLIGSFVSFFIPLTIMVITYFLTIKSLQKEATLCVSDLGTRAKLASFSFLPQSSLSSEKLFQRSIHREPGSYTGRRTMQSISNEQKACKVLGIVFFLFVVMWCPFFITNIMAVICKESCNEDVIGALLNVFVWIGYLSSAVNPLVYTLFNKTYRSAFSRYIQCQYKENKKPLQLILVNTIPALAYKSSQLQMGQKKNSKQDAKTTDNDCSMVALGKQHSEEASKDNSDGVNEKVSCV
Beta-2 adrenergic receptor (Homo sapiens), sequence (P07550 whole entry, looked up): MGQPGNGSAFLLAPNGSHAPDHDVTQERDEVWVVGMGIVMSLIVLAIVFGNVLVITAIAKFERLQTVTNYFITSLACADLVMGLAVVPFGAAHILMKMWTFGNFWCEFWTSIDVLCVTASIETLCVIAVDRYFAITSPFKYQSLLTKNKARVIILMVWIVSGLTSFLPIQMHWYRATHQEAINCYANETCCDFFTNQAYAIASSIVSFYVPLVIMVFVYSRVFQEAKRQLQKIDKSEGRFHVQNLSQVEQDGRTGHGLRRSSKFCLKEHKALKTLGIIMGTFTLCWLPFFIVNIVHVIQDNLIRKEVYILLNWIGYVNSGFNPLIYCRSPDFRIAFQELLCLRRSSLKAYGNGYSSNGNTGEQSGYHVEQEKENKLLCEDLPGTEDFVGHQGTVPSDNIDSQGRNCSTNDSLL

Row | SMILES | Potency [1] | Potency [2] | Potency [3] | Potency [4] | Potency [5] | Potency [6] | Potency [7] | Potency [8] | Potency [9] | Potency [10] | Potency [11] | Potency [12] | Potency [13] | Potency [14] | Potency [15] | Potency [16] | Potency [17] | Potency [18] | Potency [19] | Potency [20]
1 | CCC(C)OC(=O)c1ccc(O)cc1 (stereo not drawn) | inactive | inactive | inactive | inactive | inactive | inactive | inactive | inactive | inactive | inactive | inactive | inactive | inactive | inactive | inactive | inactive | – | – | – | –
2 | CCCCCCC(C)O (stereo not drawn) | – | inactive | inactive | – | inactive | inactive | inactive | – | inactive | inactive | inactive | inactive | inactive | inactive | – | inactive | inactive | inactive | inactive | inactive
3 | O=C(O)CCCC[C@@H]1SC[C@@H]2NC(=O)N[C@@H]21 | inactive | – | inactive | – | – | inactive | inactive | inactive | inactive | inactive | inactive | – | inactive | – | – | inactive | inactive | – | inactive | inactive
4 | O=C(Oc1ccccc1)c1ccccc1O | inactive | inactive | inactive | – | – | inactive and 40.8 µM (active) | inactive | inactive | inactive | inactive | inactive | inactive | inactive | inactive | – | inactive | inactive and 68.6 µM (active) | – | inactive | –
5 | COc1ccc(Cl)cc1C(=O)NCCc1ccc(S(=O)(=O)NC(=O)NC2CCCCC2)cc1 | inactive | inactive | – | inactive | inactive | inactive | inactive | inactive | – | – | – | – | – | inactive | – | inactive | inactive | inactive | – | –
6 | C[C@H]1C[C@@H]2[C@H]([C@@H](O)C[C@@]3(C)[C@H]2CC[C@]3(O)C(=O)CO)[C@@]2(C)C=CC(=O)C=C12 | inactive | inactive | – | inactive | – | inactive | inactive | inactive | – | – | – | – | – | inactive | inactive | inactive | inactive | inactive | inactive | inactive
7 | NC(=O)N1c2ccccc2C=Cc2ccccc21 | inactive | inactive | inactive | – | – | inactive | inactive | – | – | – | – | – | inactive | inactive | inactive | inactive | – | – | inactive | –
8 | C/C=C/c1ccc(O)c(OC)c1 | inactive | inactive | inactive | inactive | inactive | inactive | – | inactive | – | – | – | – | inactive | inactive | inactive | inactive | – | inactive | inactive | inactive
